From publication PMC4336329 (PLoS ONE, 2015)
About 14,000 (4.5%) of roughly 310,000 compounds showed an effect of 50% or more. The effect is printed as a negative number. The list comes from a sample in which strong results are over-represented; it also holds similar structures and randomly drawn compounds.

Target: human ether-à-go-go-related gene (hERG) potassium channel (human, UniProt Q12809)
Test: primary screen, population patch clamp on CHO cells stably expressing hERG; higher = less effect of the substance
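Further: peak tail current of the secondary pulse compared with the same well before compound.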

Chain of human ether-à-go-go-related gene (hERG) potassium channel (Q12809 whole entry, looked up): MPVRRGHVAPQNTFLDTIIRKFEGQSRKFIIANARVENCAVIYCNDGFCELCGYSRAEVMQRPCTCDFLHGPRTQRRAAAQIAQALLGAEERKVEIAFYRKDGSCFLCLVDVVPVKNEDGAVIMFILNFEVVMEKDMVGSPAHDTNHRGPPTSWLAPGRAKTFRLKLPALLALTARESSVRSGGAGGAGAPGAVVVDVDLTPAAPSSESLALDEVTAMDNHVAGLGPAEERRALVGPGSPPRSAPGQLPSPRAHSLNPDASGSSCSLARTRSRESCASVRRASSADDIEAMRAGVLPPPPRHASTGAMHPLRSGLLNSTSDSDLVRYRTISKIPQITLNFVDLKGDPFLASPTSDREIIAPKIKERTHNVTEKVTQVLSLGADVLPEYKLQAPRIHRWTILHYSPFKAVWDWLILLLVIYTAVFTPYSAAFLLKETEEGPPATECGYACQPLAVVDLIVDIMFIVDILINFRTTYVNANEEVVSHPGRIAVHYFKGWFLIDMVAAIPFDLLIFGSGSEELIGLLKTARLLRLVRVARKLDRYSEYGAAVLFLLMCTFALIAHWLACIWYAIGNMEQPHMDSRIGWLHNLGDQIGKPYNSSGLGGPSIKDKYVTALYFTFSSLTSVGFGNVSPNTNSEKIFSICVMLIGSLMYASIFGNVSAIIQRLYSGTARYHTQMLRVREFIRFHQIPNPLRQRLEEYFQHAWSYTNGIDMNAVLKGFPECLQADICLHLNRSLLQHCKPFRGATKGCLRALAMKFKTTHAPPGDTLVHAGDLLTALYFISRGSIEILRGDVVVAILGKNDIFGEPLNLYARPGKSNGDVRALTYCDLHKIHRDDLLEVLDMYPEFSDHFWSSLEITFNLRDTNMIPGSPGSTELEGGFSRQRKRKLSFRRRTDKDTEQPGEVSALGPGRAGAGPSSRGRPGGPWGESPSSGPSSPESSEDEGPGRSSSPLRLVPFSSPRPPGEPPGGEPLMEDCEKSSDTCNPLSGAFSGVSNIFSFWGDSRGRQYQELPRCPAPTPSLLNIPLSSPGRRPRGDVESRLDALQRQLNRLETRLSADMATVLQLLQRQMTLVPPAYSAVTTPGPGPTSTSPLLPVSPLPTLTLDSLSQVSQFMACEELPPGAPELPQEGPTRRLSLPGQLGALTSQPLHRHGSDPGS

Compound | hERG current change (%, negative = inhibition) at 10uM
COc1cc(C(=O)Nc2ccc3c(c2)OCO3)ccc1-n1cnnn1 | -15.6%
Cc1oc(-c2cccc(Cl)c2)nc1CS(=O)(=O)CC(=O)NC1CCCC1 | 6.45%
COc1nc(NCCN2CCOCC2)nc(Nc2ccc([N+](=O)[O-])cc2)n1 | -50.7%
O=C(c1ccco1)N1CCCC(c2nc3c(nnn3Cc3cccc(Cl)c3)c(=O)[nH]2)C1 (stereo not drawn) | -54.5%
CCOC(=O)N1CCC(N(CCN(C)C)C(=S)Nc2ccccc2OCC)CC1 | -8.05%
Cc1nn(-c2ccccc2)c(C)c1NC(=O)COc1ccc(C#N)cc1 | -36.9%
COc1ccc(NC(=O)c2ccc(NC(=O)CSc3nccc(=O)[nH]3)cc2)cc1 | 15.4%
O=C(c1ccco1)N1CCN(C(=O)c2cc3sccc3n2Cc2ccccc2)CC1 | -55.6%
CN1CCC(=O)N(CCSc2ccc(Br)cc2)CC1 | -25.5%
CCOc1ccc(NC(=O)c2c(NC(=O)CN3CCCC3)sc3c2CCC3)cc1 | -3.84%
Cc1ccc(OCc2nc3ccccc3[nH]2)cc1 | -9.02%
CCc1ccc(/C=N/NC(=O)C(=O)NCCCN2CCOCC2)cc1 | -23.6%
Cn1cccc1/C=N\NC(=O)C1COc2ccc(C(C)(C)C)cc2O1 (stereo not drawn) | -3.42%
CCN(CC)CCCOc1ccc(C)cc1Br | -69%
CC(C)C[C@H]1CN=C(Nc2ccccc2)N1CC1CCC1 | -30.2%
Cl.Cn1c(=N)n(CC(O)c2cccc3ccccc23)c2ccccc21 (stereo not drawn) | -67%
CCOC(=O)N1CCC(NC(=O)CS(=O)Cc2nc(-c3ccc(C)cc3)oc2C)CC1 (stereo not drawn) | -2.4%
CCC(=O)Nc1ccc(S(=O)(=O)c2ccc(NC(=O)CC)cc2)cc1 | 0.428%
CCCCCCCNC(=O)C1(CC2CC(c3cccc(Br)c3)=NO2)CCN(C(=O)c2ccccc2)CC1 (stereo not drawn) | -71%
O=C(Nc1ccccc1)C1=C[C@H](c2csc3ccccc23)C[C@H](OCCCCO)O1 | -5.71%
Cc1cc(C[n+]2cc(Br)ccc2N)c2ncccc2c1.[Br-] | -68%
Cc1nc(CN2CCN(Cc3nc(C(c4ccccc4)c4ccccc4)no3)CC2)cs1 | -45.5%
O=C(COC(=O)CCNS(=O)(=O)c1ccc2c(c1)OCCO2)NC1CCCc2ccccc21 (stereo not drawn) | -0.954%

Compound | hERG current change (%, negative = inhibition) at 10uM
CCc1ccc(NC(=O)[C@@H](NC(=O)[C@@H]2Cc3ccccc3CN2)C(C)CC)cc1 (stereo partly drawn) | -13.6%
Cn1nnnc1Sc1ncnc2scc(-c3ccccc3Br)c12 | -4.66%
CC1CN(c2ncnc3c2c(-c2ccccc2)cn3-c2ccc(F)cc2)CC(C)O1 (stereo not drawn) | 12%
O=C(NNC(=S)Nc1ccc(Cl)cc1Cl)c1cccnc1 | 8.1%
CC(=O)Oc1ccccc1/C=C/c1ccc2ccccc2[n+]1C.[I-] | 11.3%
OC(COC1CCCCC1)CN1CCN(c2ccccc2)CC1 (stereo not drawn) | -29.8%
CCN(CC(=O)NCc1ccc(Cl)cc1)C(=O)c1cccc(S(=O)(=O)Nc2ccc(OC)cc2)c1 | -0.458%
COc1ccccc1CN1CCCC(N2CCN(c3ccc(F)cc3)CC2)C1 (stereo not drawn) | -56.2%
Cc1cc(C)n(CC(O)Cn2c3ccc(Br)cc3c3cc(Br)ccc32)c(=O)n1 (stereo not drawn) | 19.5%
CCN1CCN(C(=S)Nc2ccc3nc(N4CCN(CC)CC4)cc(C)c3c2)CC1 | -13.9%
Oc1cccc2ccc(Nc3ccccn3)nc12 | -53.6%
COc1ccc(CC(=O)NC(C)CCc2ccccc2)cc1OC (stereo not drawn) | 8.96%
O=C(CCC(=O)N1CCCc2ccccc21)N1CCN(S(=O)(=O)c2ccccc2)CC1 | -9.26%
COc1ccc(C)cc1NC(=O)c1cccc(-c2ccc(OC(C)=O)cc2)c1 | 28.5%
O=C(CC1SC(=Nc2ccc(OC(F)F)cc2)N(CCN2CCOCC2)C1=O)Nc1ccc(F)cc1F (stereo not drawn) | -82.9%
CC(=O)N1CCN(c2ccc(Nc3ncnc4c3oc3ccccc34)cc2)CC1.Cl | -65.9%
COc1ccc(C(=O)N2CCC(O)(c3ccc(F)cc3)CC2)cc1OC | -38.6%
COC(=O)c1ccc2c(=O)n(CCN3CCOCC3)c(SCC(=O)Nc3cccc(OC)c3)nc2c1 | -37.9%
CCOC(=O)C1(Cc2ccccc2C(F)(F)F)CCN(Cc2ccon2)CC1 | -2.88%
CN1C[C@H](CO)C[C@@H]2c3cccc4[nH]cc(c34)C[C@H]21 | -7.36%
Cc1ccc(CSCCNC(=O)CN(c2ccccc2)S(C)(=O)=O)cc1 | 1.75%
COc1cccc(CN2CCCCC2c2cccnc2)c1 (stereo not drawn) | 3.01%
